Measurements taken from PubChem BioAssay AID2014 (Sanford-Burnham Center for Chemical Genomics, 2009).
The campaign covered roughly 290,000 compounds. About 3,000 (1%) were called active. No rule for the calls is given here. The entries come from a sample that favours actives as a whole.

Target: Polyadenylate-binding protein 1 (Homo sapiens) (UniProt P11940)
Assay: blockers of PABP interaction with poly(A) – biochemical, fluorescence polarization, uHTS, primary screen (AID 2014);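 also: calls also rest on retests at 20 µM and on dose response follow-up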
Details: PABP-poly(A) RNA binding, stronger effect = higher value

Sequence of Polyadenylate-binding protein 1 (Homo sapiens) (P11940 whole entry, looked up): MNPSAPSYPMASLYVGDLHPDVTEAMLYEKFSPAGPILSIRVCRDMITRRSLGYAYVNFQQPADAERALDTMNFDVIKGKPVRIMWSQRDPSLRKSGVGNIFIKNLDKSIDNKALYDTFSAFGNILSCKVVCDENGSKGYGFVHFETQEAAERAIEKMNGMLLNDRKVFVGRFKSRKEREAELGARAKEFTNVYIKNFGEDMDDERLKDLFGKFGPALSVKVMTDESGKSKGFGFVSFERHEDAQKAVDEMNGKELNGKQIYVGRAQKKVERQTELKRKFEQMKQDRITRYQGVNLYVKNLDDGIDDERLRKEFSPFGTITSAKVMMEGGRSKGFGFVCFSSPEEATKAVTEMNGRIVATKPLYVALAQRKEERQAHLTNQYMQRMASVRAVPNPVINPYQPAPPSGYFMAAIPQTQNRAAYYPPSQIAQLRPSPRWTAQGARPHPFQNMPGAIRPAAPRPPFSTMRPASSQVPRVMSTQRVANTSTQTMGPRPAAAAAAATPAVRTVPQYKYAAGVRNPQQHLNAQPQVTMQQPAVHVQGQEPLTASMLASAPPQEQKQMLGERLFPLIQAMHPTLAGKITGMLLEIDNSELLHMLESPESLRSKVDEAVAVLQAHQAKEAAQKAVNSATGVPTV

Row | SMILES | inhibition (at 35 µM) | inhibition (confirmation repeats, at 20 µM) [%]
1 | Cc1ccc(-c2csc(N(Cc3ccco3)C(=O)c3cccs3)n2)cc1 | -9.4% (inactive) | –
2 | O=C(C[n+]1ccccc1)N/N=C/c1ccc(O)cc1 | -10% (inactive) | –
3 | CCn1nnnc1SCC(=O)Nc1ccc(N(C)C)cc1 | 1.4% (inactive) | –
4 | Cc1ccc(OCC(=O)c2cc(C)n(Cc3ccco3)c2C)c([N+](=O)[O-])n1 | 40.8% (inactive) | 34.4
5 | Fc1cc(F)c2nc(Nc3nc4c(F)cccc4s3)sc2c1 | 0.5% (inactive) | –
6 | CCN(CCCNC(=O)c1ccc2c(c1)NC(=O)CN2C)c1cccc(C)c1 | 0.9% (inactive) | –
7 | Cc1ccsc1-c1cc(C(=O)O)c2c(ccc3ccccc32)n1 | 20.2% (inactive) | –
8 | CCN(CC)c1ccc2oc(=O)c(C)nc2c1 | 116% (active) | 62.7
9 | O=C(c1cc(-c2ccc(O)cc2)on1)N1CCOCC1 | 2.9% (inactive) | –
10 | CSc1nnc(SCc2nc3sc(C(=O)O)c(C)c3c(=O)[nH]2)s1 | 52.9% (active) | –
11 | CCc1ccc(OCC2c3cc(OC)c(OC)cc3CCN2C(C)=O)cc1 (centres undefined) | 6.8% (inactive) | –
12 | Cc1cc(=O)oc(C)c1C(=O)Nc1cnc2ccccc2c1 | 104% (active) | –
13 | CCOC(=O)c1sc2nc(CSc3ccccc3)[nH]c(=O)c2c1C | 9.6% (inactive) | –
14 | CC1CCCCN1C(=O)CCS(=O)(=O)Cc1ccccc1 (centres undefined) | 9.6% (inactive) | –
15 | C[C@@H]1CC[C@@]2(OC1)O[C@H]1C[C@H]3[C@@H]4CC=C5C[C@@H](O)[C@H](O)C[C@]5(C)C4CC[C@]3(C)[C@H]1[C@@H]2C (some centres undefined) | 7.2% (inactive) | –
16 | Cc1cc(/C=C2/C(=N)N3C(=NC2=O)SN=C3S(C)(=O)=O)c(C)n1-c1ccccc1 | -5.5% (inactive) | 11.8
17 | CC(=O)OCc1cc2cc(C)ccc2[nH]c1=O | 9.2% (inactive) | –
18 | CC(C)C[C@@H](CO)N1CCN(Cc2ccc(O)cc2)CCC1=O | 1.4% (inactive) | –
19 | CCOC(=O)N1CCN(C(=O)COc2ccc(Br)cc2)CC1 | -4.7% (inactive) | –
20 | O=[N+]([O-])c1cc(Cl)cc(/C=N/NC(=S)Nc2cc(S(=O)(=O)N3CCOCC3)ccc2Cl)c1O | 70.2% (active) | –
21 | O=S1(=O)CCN(Cc2ccccc2Cl)CC1 | 33.1% (active) | 64.5
22 | CC(C)c1ccc(S(=O)(=O)N2CCC3(CC2)OCCO3)cc1 | -6.1% (inactive) | –
23 | CC(=O)N1c2ccc(S(=O)(=O)NCCC(=O)N(C)C3CCCCC3)cc2CC1C (centres undefined) | 3.5% (inactive) | –
24 | Cc1ccc2sc(N(CCN(C)C)C(=O)/C=C/c3cccs3)nc2c1C | -1.9% (inactive) | –

Row | SMILES | inhibition (at 35 µM) | inhibition (confirmation repeats, at 20 µM) [%]
25 | Cc1ccc(C(=O)COC(=O)CCN2C(=O)C3C4CCC(C4)C3C2=O)cc1C (centres undefined) | -12.4% (inactive) | –
26 | COC(=O)CCCC1=CC2=CC(=O)C(C)(OC(=O)c3cccs3)C(=O)C2=CN1CC(C)C (centres undefined) | 36.8% (active) | 67.3
27 | Cc1ccc(C2Nc3cccc4cccc(c34)N2)cc1 | 39.9% (inactive) | –
28 | Cc1ccc2[nH]c3c(c2c1)CN(C(=O)CN1CCN(c2ccccc2)CC1)CC3 | 90.5% (active) | –
29 | Cc1cccc(Nc2nc(-c3ccccc3)cs2)n1 | 3.3% (inactive) | –
30 | CN1/C(=C\C=C2\N=C(c3ccc(F)cc3)OC2=O)C(C)(C)c2ccccc21 | 120% (active) | 105
31 | Cc1cc(/C=C2\SC(=Nc3ccc(N4CCOCC4)cc3)N(C)C2=O)c(C)n1-c1cccnc1 | 0.7% (inactive) | –
32 | CCCC(=O)N1CCc2[nH]c3ccccc3c2C1 | 14.1% (inactive) | –
33 | O=C(CCc1c[nH]c2ccccc12)NCCOc1ccccc1 | 3.3% (inactive) | –
34 | COc1cccc(NC(=S)NCc2ccco2)c1 | 3.2% (inactive) | –
35 | O=C(CCN1C(=O)[C@@H]2Cc3ccccc3CN2C1=O)NCCc1ccccc1 | 58.8% (active) | –
36 | COc1cccc(CC(=O)Nc2nc(-c3ccc(OC)c(OC)c3)cs2)c1 | 3.9% (inactive) | –
37 | COc1ccc(N2CCN(C(=O)Cn3cnc4sc(C)c(S(=O)(=O)N5CCOCC5)c4c3=O)CC2)cc1 | -2.8% (inactive) | –
38 | CCOC(=O)C(C)Sc1nnc(CSc2nc3nc(C)cc(C)n3n2)o1 (centres undefined) | 2.5% (inactive) | –
39 | O=C(OCc1cc2ccccc2[nH]c1=O)c1cccnc1 | -2.2% (inactive) | –
40 | CS(=O)(=O)NCc1ccc(C(=O)NCc2ccccc2)cc1 | 48.1% (inactive) | –
41 | Cc1cc(C(=O)CSc2nc(N)cc(=O)[nH]2)c(C)n1Cc1ccco1 | 10.5% (inactive) | –
42 | O=C(O)c1ccc(-n2nc(-c3ccccc3)c3ccccc3c2=O)cc1 | 8.1% (inactive) | –
43 | CC(C)(O)C#Cc1ccc(CN2CCC(CO)(CCc3ccccc3)CC2)cc1 | -2.8% (inactive) | –
44 | CCCS(=O)(=O)N1CCN=C1SCc1cccc(F)c1 | -1.7% (inactive) | –
45 | O=C(CCc1nnc2ccc(NCCCN3CCCC3=O)nn12)NCc1ccccc1Cl | 2.5% (inactive) | –
46 | NC(=O)c1c(NC(=O)CSc2nc(N)cc(=O)[nH]2)sc2c1CCCC2 | 9.6% (inactive) | –
47 | Cc1cccc(CCNS(=O)(=O)c2ccc3c(c2)NC(=O)CO3)c1 | 0.4% (inactive) | –
48 | COc1ccccc1OCCCC(=O)Nc1ccc2c(c1)OCCO2 | 3.8% (inactive) | –

Row | SMILES | inhibition (at 35 µM) | inhibition (confirmation repeats, at 20 µM) [%]
49 | O=C(CCN1C(=O)[C@@H]2Cc3ccccc3CN2C1=O)NCc1ccccc1 | 1.7% (inactive) | –
50 | C=CCn1cc(Cl)cc(C(=O)Nc2ccccc2)c1=O | -10% (inactive) | –
51 | S=C(NCc1cccs1)Nc1ccc(Cl)cc1 | -4.3% (inactive) | –
52 | O=S(=O)(c1ccc(F)cc1)N1CC=C(c2ccccc2)CC1 | 4.6% (inactive) | –
53 | C[C@@H](NC(=O)[C@@H]1Cc2ccccc2CN1)C(=O)NC1CCCC1 | 21% (inactive) | –
54 | COc1cccc(CNc2ncc(-c3ccccc3)n2C)c1 | -1.9% (inactive) | –
55 | CCC1(CC)Cc2ccccc2-c2nc(CCl)[nH]c(=O)c21 | -1.7% (inactive) | –
56 | C=CCn1c(=S)[nH]c2scc(-c3ccco3)c2c1=O | 69.3% (active) | –
57 | Cc1ccc(C(=O)Nc2nnc(-c3cccs3)s2)cc1C | 4.7% (inactive) | –
58 | N#CC1=C(N)N(c2ccc(F)cc2)C(=O)C1 | 97.6% (active) | –
59 | COc1cccc(NC(=O)N2CCC(NC(=O)C(Cc3cccc(C)c3)NC(C)=O)CC2)c1 (centres undefined) | 2.7% (inactive) | –
60 | O=C(Nc1ncc2c(n1)-c1ccccc1OC2)c1ccc(Cl)cc1 | 4.5% (inactive) | –
61 | Cn1c(=O)oc2cc(S(=O)(=O)NCCC(=O)NCc3ccccc3Cl)ccc21 | 1% (inactive) | –
62 | CC1CCCN(CCCNC(=O)CN2C(=O)COc3ccc(S(=O)(=O)N4CCOCC4)cc32)C1 (centres undefined) | 2.3% (inactive) | –
63 | CC1(C)CC(=O)C(C2c3ccccc3S(=O)(=O)c3ccccc32)C(=O)C1 | 62.9% (active) | –
64 | NNC(=O)c1cnn(-c2ccccc2)c1C(F)(F)F | 10.3% (inactive) | –
65 | Cc1c(C(=O)N2CCN(c3ccc(F)cc3)CC2)oc2c1C(=O)CCC2 | 5.7% (inactive) | –
66 | NC(=O)c1c(NC(=O)c2ccccc2)sc2c1CCCC2 | 3.6% (inactive) | –
67 | COc1ccc2cc(C(=O)NCC3CCCO3)[nH]c2c1 (centres undefined) | 0.3% (inactive) | –
68 | CC(=O)NC(Cc1ccc(F)c(F)c1)C(=O)NC1CCN(C(=O)c2ccc(C)cc2)CC1 (centres undefined) | 1.9% (inactive) | –
69 | O=C(c1ccc(Br)o1)N(c1ccccn1)C1CCCCC1 | -4.7% (active) | 75.2
70 | Cc1cc(C)c(C#N)c(SCc2[nH]nc3c2C(c2ccccc2)C(C#N)=C(N)O3)n1 (centres undefined) | -7.3% (inactive) | –
71 | Cc1cccc(NC(=O)Nc2nnc(-c3ccccc3)o2)c1 | -0.4% (inactive) | –
72 | c1coc(-c2nc3nc4ccccc4n3nc2-c2ccco2)c1 | 63.7% (active) | –

Row | SMILES | inhibition (at 35 µM) | inhibition (confirmation repeats, at 20 µM) [%]
73 | CC1CCN(S(=O)(=O)c2ccc3[nH]c(=O)ccc3c2)CC1 | -3.1% (inactive) | –
74 | Cc1ccc(CN2CCCOCCS2(=O)=O)cc1 | 5.7% (inactive) | –
75 | C=CCn1c(SCc2ccccc2)nc2c1c(=O)[nH]c(=O)n2C | -1.9% (inactive) | –
76 | O=C1CCCC(O)=C1N=Nc1ccc(S(=O)(=O)N2CCOCC2)cc1 | 14.4% (inactive) | –
77 | CCOc1cccc(=O)c2c(C)n(CC3CCCO3)c(C)c12 (centres undefined) | 92.6% (active) | –
78 | Cc1cc([N+](=O)[O-])ccc1NC(=O)C1CCCO1 (centres undefined) | -5.5% (inactive) | –
79 | Cc1ccc(C2SCC(=O)N2c2ccccc2)cc1 (centres undefined) | -0.7% (inactive) | –
80 | COc1ccc(-c2csc(Cc3nc(O)cs3)n2)cc1 | 70.4% (active) | 52.3
81 | COc1ccc(Cc2nnc(NC(=O)c3ccc(OC)cc3OC)s2)cc1 | -6% (inactive) | –
82 | Cc1cc(/C=C2\SC(=O)N(C)C2=O)c(C)n1-c1cccc(C(=O)O)c1 | 67.4% (active) | –
83 | CCOc1ccc(S(=O)(=O)Nc2ccc(OC)nc2)cc1 | 9.7% (inactive) | –
84 | Cn1c(=O)n(Cc2ccco2)c(=N)c2c3c(sc21)CCCC3 | 8.4% (inactive) | –
85 | Cc1cc2c(=O)n(CC(=O)NCC(=O)Nc3ccc(C(C)C)cc3)cnc2s1 | 9.1% (inactive) | –
86 | Oc1c(Cl)cc(Cl)c(Cl)c1Cc1c(O)c(Cl)cc(Cl)c1Cl | -1.5% (active) | 84.7
87 | Cc1cc(C)n(CCC(=O)N2CCN(S(=O)(=O)c3ccc(C)c(C)c3)CC2)n1 | -7.6% (inactive) | –
88 | Cc1cccc(NC(=O)CCn2c(=O)oc3ccccc32)c1 | 1% (inactive) | –
89 | O=C(CSc1ncccn1)N1CCCC1 | 9.6% (inactive) | –
90 | O=C(OCc1ccc(-c2ccccc2)cc1)c1cccc(O)c1 | 10.5% (inactive) | –
91 | COc1cc2c(cc1O)[C@H](Cc1ccc(Oc3cc(C[C@@H]4NCCc5cc(OC)c(O)cc54)ccc3O)cc1)NCC2 | 0.1% (active) | 91.3
92 | CC(C)c1ccc(Cc2nnc(NCCCO)[nH]c2=O)cc1 | 3.4% (inactive) | –
93 | CN1/C(=C\C(=O)c2cccnc2Cl)C(C)(C)c2ccccc21 | -4.7% (inactive) | –
94 | O=C(N/C(=C\c1ccc([N+](=O)[O-])cc1)C(=O)N1CCCCC1)c1ccco1 | 4.9% (inactive) | –
